# HepG2 viability = counter-screen for TGF-b inhibitors: cytotoxicity in HepG2 cells; HepG2 CAGA-GFP viability, ATP luminescence, 18 h; Potency, µM (series often up to 46.1 µM), actives largely listed as cytotoxic; 410,000 compounds, 0.76% hits
#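 CellTiter-Glo luminescence gave cytotoxicity after 18 hours at 37 degrees C. The cells were HepG2 CAGA-GFP in 1% FBS DMEM, stimulated with 500 pg/mL TGF-beta after compound addition. %Activity was normalised to no-cell wells (complete cell-killing) and DMSO (no toxicity), and curves were fitted and classified.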
# S2 tox = reduces viability in counter-screen for ATXN expression inhibitors; S2 cells (HEK-293 line with an ATXN2-luciferase reporter) viability, CellTiter-Fluor protease fluorescence, 24 h; 400,000 compounds, 0.49% hits; Potency, µM (doses to about 56.7 µM), hits mostly cytotoxic; note: nearly all actives have a fitted effect of over 40% in size
# HT1080 IDH1KD tx = toxicity to HT-1080 IDH1 knockdown cells (counter line); HT-1080 IDH1 knockdown viability, ATP luminescence, 48 h; Potency, µM (doses to about 46.1 µM), hits mostly cytotoxic; 360,000 compounds, 2% hits
#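 Viability of IDH1-knockdown HT-1080 fibrosarcoma cells was assessed by CellTiter-Glo after 48 h at 37 °C with titrated compound; concentration-effect curves were classified by fit quality and response size.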
# TGFb SMAD3 inh = blocks TGF-b signaling | 410,000 compounds, 1.2% hits | Potency, µM (top dose mostly 46.1 µM), hits mostly inhibitors | AID 588855 | HepG2 CAGA-GFP TGF-b/SMAD3 reporter, GFP fluorescence, 18 h; TGF-beta stimulated, 500 pg/mL final; note: nearly all actives have a fitted effect of over 65% in size
#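 HEPG2 CAGA-GFP reporter cells (1000/well, DMEM with 1% FBS) received compounds, then recombinant TGF-beta at 500 pg/mL final for 18 hours at 37 degrees C. Per-cell GFP summed per well was normalised to unstimulated and stimulated DMSO controls before curve fitting.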
# HT1080-NT tox = kills 2HG-producing HT-1080-NT fibrosarcoma cells; Potency, µM (top dose mostly 46.1 µM), hits mostly cytotoxic; HT-1080-NT fibrosarcoma viability, CellTiter-Glo ATP luminescence, 48 h; 360,000 compounds, 1.6% hits;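 note: NT is the 2HG producing partner of a matched IDH1 knockdown line; nearly all actives have a fitted effect of over 55% in size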
#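 Read-out is CellTiter-Glo luminescence after 10 minutes at room temperature, following 48 hours' compound treatment of HT-1080-NT cells (750 cells/well, RPMI, 5% FBS, 37 degrees C).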
# ATXN2 expr inh = inhibitors of ATXN2 expression; HEK-293 ATXN2-luciferase reporter, luminescence, 24 h; Potency, µM (top dose mostly 57 µM), most hits filed as inhibitors; 360,000 compounds, 0.72% hits; note: nearly all actives have a fitted effect of over 55% in size
#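 ATXN2-luciferase reporter cells (luciferase flanked by upstream and downstream ATXN2 gene portions) were treated 24 h at 37 °C with compounds at up to 57 uM. SteadyGlo luminescence gave expression; GF-AFC fluorescence gave viability.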
# Numbers stand for hits; 0 = inactive; ? = inconclusive; - = no result shown; [ ] = remark or other dose. The list is not random: actives were taken first. Their share in the collection is about 3.8%. Calls come from the whole dose curve; as a rule, active = well fitted curve in the direction sought with a large enough effect; inconclusive = small, poorly fitted or top-dose-only effect, or another doubt; inactive = no such curve, though single readings can be large; an effect the other way counts as inactive or inconclusive.
SMILES,HepG2 viability,S2 tox,HT1080 IDH1KD tx,TGFb SMAD3 inh,HT1080-NT tox,ATXN2 expr inh
COc1ccc(-c2cc(C(=O)N3CCCC3)no2)cc1,0,0,0,0,0,8.9µM
Nc1nnc(SCC(=O)Nc2cccc(S(=O)(=O)N3CCOCC3)c2)s1,0,?,0,?,0,0
Cc1cccc(OCC(=O)Nc2ccc(O)c(-c3nc4ccccc4o3)c2)c1,0,-,-,0,-,-
Cc1ccc(CSc2nnc(SCC(=O)N/N=C/c3c[nH]c4ccccc34)s2)cc1,0,-,23µM,0,21µM,?
C=C1C(=O)C2=CC1CCC(=O)C1(C)CCC(OC(C)=O)C(C)(C)C1CC2O (stereo not given),0,-,5.8µM,2.82µM,0,?
COc1cc2nc(N3CCN(C)CC3)nc(NC3CCN(Cc4ccccc4)CC3)c2cc1OC,-,-,11µM,-,?,-
Cc1ccc(NC(=O)CCCn2c(=O)c3cccn3c3ccccc32)c(Cl)c1,0,-,-,0,-,-
Cc1ccc(C)n1-c1c(C(=O)NCC(C)c2ccccc2)sc2ncccc12 (stereo not given),0,?,-,11µM,-,0
O=C(NCc1cccc(F)c1)c1ccccc1NC(=O)c1nsc2ccccc12,0,-,-,0,-,-
CCC(C(=O)Nc1cc(OC)ccc1OC)n1c(C)c2cnn(-c3ccccc3)c(=O)c2c1C (stereo not given),0,0,-,?,-,0
CCC(C)NCCC(=O)Nc1ccc(Cl)c(S(=O)(=O)Nc2ccc(Cl)cc2)c1 (stereo not given),0,0,15µM,0,?,0
C=C1C(=O)OC2CC1C(O)CC(C)=CCCC(C)=CC(O)CC2C (stereo not given),0,-,7.3µM,11µM,15µM,?
COc1ccc(Br)cc1C1NC(c2ccc3c(c2)OCO3)=CC(c2cc(Cl)ccc2O)N1 (stereo not given),11.2µM,-,-,?,-,-
CCN(CC)c1ccc(/C=N/NC(=O)c2cccc(S(=O)(=O)N3CCOCC3)c2)c(O)c1,0,-,?,?,?,1.9µM
COc1cc(NC(=O)c2noc3c2CC(C(C)(C)C)CC3)cc(OC)c1OC (stereo not given),0,0,-,0,-,0
COc1cc(/C=C(/C(=O)c2cccs2)c2nc3ccccc3[nH]2)cc(OC)c1O,13µM,?,?,?,?,?
COc1cc(CNc2ccc(C)c(C)c2)cc(OC)c1OC,0,0,4µM,?,5µM,0
Cc1ccc(S(=O)(=O)N2CCC(C(=O)Nc3ccc(C)c(Cl)c3)CC2)cc1,0,-,-,?,-,-
Cc1ccc2nc(NC(=O)c3ccccn3)sc2c1,0,?,2.31µM,0,14.6µM,?
Nc1c(C(=O)Nc2nc3ccccc3s2)sc2nc(-c3cccs3)ccc12,6.3µM,0,18µM,0,?,?
O=[N+]([O-])c1ccc(N2CCCCC2)cc1NCCOc1ccccc1,0,0,0,0,0,0
Oc1cccc2ccc(/C=C/c3cccs3)nc12,0,0,11.2µM,?,?,0
Cn1c(-c2ccccc2)c(C#Cc2ccc(N)cc2)c2ccccc21,0,0,0,3.5µM,0,0
COC(=O)C1=CN(c2ccc(Oc3ccccc3)cc2)C(N)=C(C#N)C1c1cccc(F)c1 (stereo not given),-,-,0,-,0,-
COc1ccc(NC(=O)C(=O)NCC2CCCN2S(=O)(=O)c2cc(C)ccc2C)cc1 (stereo not given),0,?,18µM,0,?,0
SMILES,HepG2 viability,S2 tox,HT1080 IDH1KD tx,TGFb SMAD3 inh,HT1080-NT tox,ATXN2 expr inh
Oc1ccc(Cl)cc1C1C=C(c2ccc3c(c2)OCO3)NC(c2ccc(Br)cc2)N1 (stereo not given),0,-,-,0,-,-
COc1cc(-c2coc3c(C(=O)NCc4ccc(N(C)C)cc4)cccc23)ccc1O,0,?,?,0,?,?
O=C(CCn1c(=O)[nH]c2ccccc21)NCC1Cc2cc(Cl)cc(-c3ccncc3)c2O1 (stereo not given),-,0,-,-,-,-
Cc1ccc(N2C(=O)NC3(CCCCC3)C2=O)cc1,0,0,0,0,0,0
C#CCOCCOCCOCCNc1nc(N2CCN(C(=O)CCCCCCCCCCNC(=O)Cn3cc(C[C@@H](C)O)nn3)CC2)nc(N2CCN(C(=O)CCCCCCCCCCNC(=O)Cn3cc(C[C@@H](C)O)nn3)CC2)n1,0,?,?,0,?,?
CCc1ccc(-c2cc(C(=O)Nn3cnnc3)c3ccccc3n2)cc1,8.91µM,0,14.1µM,?,10µM,?
O=C(C[C@H]1C/C=C\C[C@@H](Cc2ccc(F)cc2)C(=O)O[C@H](c2ccccc2)CNC1=O)N[C@@H](CO)Cc1ccccc1,0,0,0,0,0,0
CC(=O)Nc1ccc(N2C(C(C)=O)=NN(c3ccccc3)C2c2cccs2)cc1 (stereo not given),0,0,?,0,0,0
C[C@H](NC(=O)c1nc[nH]c1C(=O)N[C@@H](Cc1ccccc1)C(=O)OC(C)(C)C)C(=O)OC(C)(C)C,16µM,-,?,?,?,?
COc1ccc(OCCN2CCC(C(=O)NC(c3ccc(Cl)cc3)c3ncccc3C)CC2)cc1 (stereo not given),0,?,21µM,?,?,?
O=S(=O)(c1ccccc1Br)N1CCN(c2nc(-c3ccccc3)nc3ccccc23)CC1,0,-,-,0,-,-
Nc1cc(N2CCOCC2)c(Cl)cc1[N+](=O)[O-],0,0,16.4µM,0,?,?
COc1ccc(Nc2c3c(nc4ccc(NC(=O)/C=C/c5cc(OC)c(OC)c(OC)c5)cc24)CCCC3)cc1OC,2.8µM,-,-,3.2µM,-,-
COc1ccc(NC(=O)C2Cc3c(-c4cccc(C(N)=O)c4)ccnc3O2)cc1 (stereo not given),0,0,15µM,0,12µM,0
COc1ccc(N2CCc3c(C)nc4c(OC)cc(OC)cc4c32)c(OC)c1,0,?,?,0,?,?
Fc1ccc(C(CCNCc2ccccn2)c2ccc(Cl)cc2)cc1 (stereo not given),13µM,0,21µM,?,18µM,0
CCN1/C(=C/c2ccc3cc(C)ccc3[n+]2CC)Sc2cc(C)c(C)cc21,0,?,11.6µM,0,18.4µM,?
CCN1CCCC1CNC(=O)c1ccc2c(c1)N(Cc1ccccc1F)C(=O)c1ccccc1S2(=O)=O (stereo not given),0,0,0,0,0,0
C=C1C=C(C)n2ncc(C(=O)Nc3ccc(C)cn3)c2N1,-,-,0,-,0,-
COc1cccc(/C=N/Nc2cc(-n3nc(C)cc3-c3ccccc3)ncn2)c1O,0,?,?,?,?,?
OCCCCNCc1ccc(OCc2ccc(Cl)cc2Cl)cc1,10µM,25µM,?,?,?,25µM
CCc1ccc(/C=N/NC(=O)c2cc(-c3cccc([N+](=O)[O-])c3)n[nH]2)cc1,0,0,6.5µM,?,7.3µM,0

# Compound activity deposited in PubChem by National Center for Advancing Translational Sciences (NCATS).
